Measured values from PubChem BioAssay.
“And” between values parts separate entries of the source, which are not always exact repeats. Equal entries are not always repeated. Unmarked numbers belong to inactive results. The source made the active and inactive calls.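 Rule for the calls: active = thallium flux through the channel raised or lowered by more than 3 SD from vehicle-only wells, actives on both sides; inactive = the rest.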

Test system: F380Y
Test: modulators of BK channel variants, profiling panel, selectivity assay, cell-based, U2OS BacMam, thallium flux, beta subunits (AID 1259406);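 note: initial slope of Thallos dye fluorescence rise after thallium is added; log ratio against the mean of 0.3% DMSO vehicle wells on the same plate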
Conditions: at 30 µM

| Compound | log fold change Tl+ flux |
| --- | --- |
| O=C(O)COCCN1CCN(C(c2ccccc2)c2ccc(Cl)cc2)CC1 (stereo not given) | 0.0594 |
| Clc1ccccc1CN1CCc2sccc2C1 | -0.26 (active) |
| C[N+]1(C)CCC(OC(=O)C(O)(c2ccccc2)C2CCCC2)C1 (stereo not given) | -0.0314 and -0.0508 |
| CC(C)(C(=O)O)c1ccc(C(O)CCCN2CCC(C(O)(c3ccccc3)c3ccccc3)CC2)cc1 (stereo not given) | -0.178 (active) |
| CC(C)n1c(/C=C/[C@@H](O)C[C@@H](O)CC(=O)O)c(-c2ccc(F)cc2)c2ccccc21 | 0.0848 |

Test system: F380Y/beta1
Test: as above
Conditions: at 30 µM

| Compound | log fold change Tl+ flux |
| --- | --- |
| O=C(O)COCCN1CCN(C(c2ccccc2)c2ccc(Cl)cc2)CC1 (stereo not given) | 0.0627 |
| Clc1ccccc1CN1CCc2sccc2C1 | -0.0989 (active) |
| C[N+]1(C)CCC(OC(=O)C(O)(c2ccccc2)C2CCCC2)C1 (stereo not given) | 0.0124 and -0.000209 |
| CC(C)(C(=O)O)c1ccc(C(O)CCCN2CCC(C(O)(c3ccccc3)c3ccccc3)CC2)cc1 (stereo not given) | -0.0158 |
| CC(C)n1c(/C=C/[C@@H](O)C[C@@H](O)CC(=O)O)c(-c2ccc(F)cc2)c2ccccc21 | 0.0905 |

Test system: F380Y/beta2Delta
Test: as above
Conditions: at 30 µM

| Compound | log fold change Tl+ flux |
| --- | --- |
| O=C(O)COCCN1CCN(C(c2ccccc2)c2ccc(Cl)cc2)CC1 (stereo not given) | 0.0743 (active) |
| Clc1ccccc1CN1CCc2sccc2C1 | -0.214 (active) |
| C[N+]1(C)CCC(OC(=O)C(O)(c2ccccc2)C2CCCC2)C1 (stereo not given) | 0.0168 and -0.0515 |
| CC(C)(C(=O)O)c1ccc(C(O)CCCN2CCC(C(O)(c3ccccc3)c3ccccc3)CC2)cc1 (stereo not given) | -0.00892 |
| CC(C)n1c(/C=C/[C@@H](O)C[C@@H](O)CC(=O)O)c(-c2ccc(F)cc2)c2ccccc21 | 0.0465 |

Test system: F380Y/beta4
Test: as above
Conditions: at 30 µM

| Compound | log fold change Tl+ flux |
| --- | --- |
| O=C(O)COCCN1CCN(C(c2ccccc2)c2ccc(Cl)cc2)CC1 (stereo not given) | 0.0511 |
| Clc1ccccc1CN1CCc2sccc2C1 | -0.152 (active) |
| C[N+]1(C)CCC(OC(=O)C(O)(c2ccccc2)C2CCCC2)C1 (stereo not given) | -0.00589 and 0.00112 |
| CC(C)(C(=O)O)c1ccc(C(O)CCCN2CCC(C(O)(c3ccccc3)c3ccccc3)CC2)cc1 (stereo not given) | -0.0315 |
| CC(C)n1c(/C=C/[C@@H](O)C[C@@H](O)CC(=O)O)c(-c2ccc(F)cc2)c2ccccc21 | 8.3e-05 |

Target: Calcium-activated potassium channel subunit alpha-1 (Homo sapiens) + Leucine-rich repeat-containing protein 26 (Homo sapiens) (UniProt Q12791+Q2I0M4)
Test: as above
Conditions: F380Y/Slo1WT/gamma1, at 30 µM

Chain of Calcium-activated potassium channel subunit alpha-1 (Homo sapiens) + Leucine-rich repeat-containing protein 26 (Homo sapiens) (Q2I0M4 whole entry, looked up, one chain of several): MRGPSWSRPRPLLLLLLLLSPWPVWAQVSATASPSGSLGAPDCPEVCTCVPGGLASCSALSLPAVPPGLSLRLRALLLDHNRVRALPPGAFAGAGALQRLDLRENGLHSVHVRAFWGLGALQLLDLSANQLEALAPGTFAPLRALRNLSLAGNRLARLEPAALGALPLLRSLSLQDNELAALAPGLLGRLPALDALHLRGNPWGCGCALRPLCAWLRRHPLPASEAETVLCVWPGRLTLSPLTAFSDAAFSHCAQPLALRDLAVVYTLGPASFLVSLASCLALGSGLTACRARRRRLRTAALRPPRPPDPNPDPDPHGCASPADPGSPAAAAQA

| Compound | log fold change Tl+ flux |
| --- | --- |
| O=C(O)COCCN1CCN(C(c2ccccc2)c2ccc(Cl)cc2)CC1 (stereo not given) | 0.0148 |
| Clc1ccccc1CN1CCc2sccc2C1 | -0.00222 |
| C[N+]1(C)CCC(OC(=O)C(O)(c2ccccc2)C2CCCC2)C1 (stereo not given) | -0.0241 and -0.0355 |
| CC(C)(C(=O)O)c1ccc(C(O)CCCN2CCC(C(O)(c3ccccc3)c3ccccc3)CC2)cc1 (stereo not given) | 0.0201 |
| CC(C)n1c(/C=C/[C@@H](O)C[C@@H](O)CC(=O)O)c(-c2ccc(F)cc2)c2ccccc21 | 0.11 (active) |

Test system: R275C
Test: as above
Conditions: at 30 µM

| Compound | log fold change Tl+ flux |
| --- | --- |
| O=C(O)COCCN1CCN(C(c2ccccc2)c2ccc(Cl)cc2)CC1 (stereo not given) | 0.0304 |
| Clc1ccccc1CN1CCc2sccc2C1 | -0.105 |
| C[N+]1(C)CCC(OC(=O)C(O)(c2ccccc2)C2CCCC2)C1 (stereo not given) | -0.0259 and -0.0857 |
| CC(C)(C(=O)O)c1ccc(C(O)CCCN2CCC(C(O)(c3ccccc3)c3ccccc3)CC2)cc1 (stereo not given) | 0.00746 |
| CC(C)n1c(/C=C/[C@@H](O)C[C@@H](O)CC(=O)O)c(-c2ccc(F)cc2)c2ccccc21 | -0.0365 |

Test system: R275C/beta1
Test: as above
Conditions: at 30 µM

| Compound | log fold change Tl+ flux |
| --- | --- |
| O=C(O)COCCN1CCN(C(c2ccccc2)c2ccc(Cl)cc2)CC1 (stereo not given) | 0.109 |
| Clc1ccccc1CN1CCc2sccc2C1 | -0.145 (active) |
| C[N+]1(C)CCC(OC(=O)C(O)(c2ccccc2)C2CCCC2)C1 (stereo not given) | 0.0143 and 0.0309 |
| CC(C)(C(=O)O)c1ccc(C(O)CCCN2CCC(C(O)(c3ccccc3)c3ccccc3)CC2)cc1 (stereo not given) | -0.0122 |
| CC(C)n1c(/C=C/[C@@H](O)C[C@@H](O)CC(=O)O)c(-c2ccc(F)cc2)c2ccccc21 | 0.145 (active) |

Test system: R275C/beta2Delta
Test: as above
Conditions: at 30 µM

| Compound | log fold change Tl+ flux |
| --- | --- |
| O=C(O)COCCN1CCN(C(c2ccccc2)c2ccc(Cl)cc2)CC1 (stereo not given) | 0.056 |
| Clc1ccccc1CN1CCc2sccc2C1 | -0.13 (active) |
| C[N+]1(C)CCC(OC(=O)C(O)(c2ccccc2)C2CCCC2)C1 (stereo not given) | 0.0449 and -0.0318 |
| CC(C)(C(=O)O)c1ccc(C(O)CCCN2CCC(C(O)(c3ccccc3)c3ccccc3)CC2)cc1 (stereo not given) | -0.0184 |
| CC(C)n1c(/C=C/[C@@H](O)C[C@@H](O)CC(=O)O)c(-c2ccc(F)cc2)c2ccccc21 | 0.135 (active) |

Test system: R275C/beta4
Test: as above
Conditions: at 30 µM

| Compound | log fold change Tl+ flux |
| --- | --- |
| O=C(O)COCCN1CCN(C(c2ccccc2)c2ccc(Cl)cc2)CC1 (stereo not given) | 0.0338 |
| Clc1ccccc1CN1CCc2sccc2C1 | -0.0465 |
| C[N+]1(C)CCC(OC(=O)C(O)(c2ccccc2)C2CCCC2)C1 (stereo not given) | 0.0451 and -0.0272 |
| CC(C)(C(=O)O)c1ccc(C(O)CCCN2CCC(C(O)(c3ccccc3)c3ccccc3)CC2)cc1 (stereo not given) | 0.0234 |
| CC(C)n1c(/C=C/[C@@H](O)C[C@@H](O)CC(=O)O)c(-c2ccc(F)cc2)c2ccccc21 | 0.103 |
